This passage reports outcome and AC50 results from PubChem BioAssay (EPA / NIEHS).

Active and inactive are the calls of the source. The calls were made as follows: active = hit-call score of the fitted dose curve at least 0.9, where 1 is the maximum; inactive = score below 0.9.

Read-out in the assay: urokinase plasminogen activator (uPA), PLAU (gene 5328)
Briefly: BSK_KF3CT_uPA: BioMAP Diversity Plus: KF3CT Assay for urokinase plasminogen activator (uPA) Biomarker Activity (AID 2283075). As to conditions: primary human keratinocytes with fibroblasts; actives raise or lower the signal. Here is the method: BSK_KF3CT is a cell-based, multiplexed-readout assay that uses keratinocytes and foreskin fibroblasts, a human skin primary cell co-culture, with measurements taken at 24 hours after chemical dosing in a 96-well plate.BSK_KF3CTA is an assay component measured in the BSK_KF3CT assay. It measures uPA antibody related to regulation of gene expression using ELISA technology.Data from the assay component BSK_KF3CTA was analyzed into 1 assay endpoint. This assay endpoint, BSK_KF3CTA, was analyzed with bidirectional fitting relative to DMSO as the negative control and baseline of activity. Using a type of binding reporter, gain or loss-of-signal activity can be used to understand changes in the signaling as they relate to the gene PLAU. Furthermore, this assay endpoint can be referred to as a primary readout, because this assay has produced multiple assay endpoints where this one serves a signaling function. To generalize the intended target to other relatable targets, this assay endpoint is annotated to the protease intended target family, where the subfamily is serine protease.
The levels of cell surface (or secreted, indicated by the prefix "s") biomarker endpoints were measured by ELISA. Overt cytotoxicity to cells in confluent adherent cultures (all systems other than the BT system) was assessed by measuring total protein levels using sulforhodamine B (SRB) staining in parallel cultures at the time of biomarker measurements, indicated as SRB endpoints. For proliferation assays for adherent cell types, individual cell types are cultured at sub-confluence and relative cell numbers quantified by SRB staining at time points optimized for each system (48 h: 3C and CASM3C systems; 72 h: BT and HDF3CGF systems; 96 h: SAg system). SRB was performed by staining cells with 0.1% SRB after fixation with 10% TCA and reading wells at 560 nm.Viability and proliferation of PBMC (T cells) was quantified by Alamar Blue reduction for the SAg and BT systems. For PBMC viability (referred to as PBMC Cytotoxicity within the assay endpoint names), cells were plated (75,000/well in a 96-well plate) and then chemical samples added for 1 h before addition of activators, SEB and TSST-1 (20 ng/mL final concentration each). Cells were incubated for 90 h. Then, Alamar Blue (20 uL/well) (Invitrogen, Cat DAL1100) was added for 6 h, and the plates were read with a fluorescence microplate reader at 546/580 nm (excitation/emission). For PBMC proliferation, cells were plated and activated as above but incubated for only 16 h prior to addition of Alamar Blue. Plates were read after 6 h.
On to `O=c1n(Cl)c(=O)n(Cl)c(=O)n1Cl`, for which the result was inactive.

With `COC(=O)c1c(C(F)F)nc(C(F)(F)F)c(C2=NCCS2)c1CC(C)C`, the outcome was inactive.

For the compound `CC1(C)CON(Cc2ccccc2Cl)C1=O`, the result was inactive.

Regarding `CC(C)NC(=O)N1CC(=O)N(c2cc(Cl)cc(Cl)c2)C1=O`, the result was inactive.

`Cc1cnc(C2=NC(C)(C(C)C)C(=O)N2)c(C(=O)O)c1` (stereo not given): the outcome was inactive.

With `C=CCOC(=O)C(C)(C)OC(=O)c1cc(-n2c(=O)cc(C(F)(F)F)n(C)c2=O)ccc1Cl`, the outcome was inactive.

With `Cn1c(-c2ccccc2)cc(-c2ccccc2)[n+]1C`, the AC50 was 12 µM (active).

`Clc1nc(Cl)nc(Nc2ccccc2Cl)n1`: the outcome was inactive.

Take `CCCC(=NOCC)C1=C(O)CC(CC(C)SCC)CC1=O` (stereo not given): the outcome was inactive.

Consider `O=P(O)(O)CCCl`, for which the result was inactive.

In the case of `O=C(Nc1ccccc1-c1ccc(Cl)cc1)c1cccnc1Cl`, the result was inactive.

In the case of `COP(=O)(OC)O/C(C)=C/C(=O)N(C)C`, the result was inactive.

Regarding `N#Cc1c[nH]cc1-c1cccc2c1OC(F)(F)O2`, the outcome was inactive.

In the case of `CCCCC(C#N)(Cn1cncn1)c1ccc(Cl)cc1` (stereo not given), the result was inactive.

For the compound `COCc1cnc(C2=NC(C)(C(C)C)C(=O)N2)c(C(=O)O)c1` (stereo not given), the result was inactive.

For the compound `CCSC(=O)N1CCCCCC1`, the outcome was inactive.

As for `Nc1c(Cl)c(F)nc(OCC(=O)O)c1Cl`, the result was inactive.

Take `CCOP(=S)(OCC)Oc1nc(Cl)n(C(C)C)n1`: the result was inactive.

On to `CC(C)(C)C(=O)C(Oc1ccc(Cl)cc1)n1cncn1` (stereo not given), for which the outcome was inactive.

Consider `CC(C)C1(C)N=C(c2ncccc2C(=O)O)NC1=O` (stereo not given), for which the outcome was inactive.

For `CCOC(=O)C(C)OC(=O)c1cc(Oc2ccc(C(F)(F)F)cc2Cl)ccc1[N+](=O)[O-]` (stereo not given), the result was inactive.

Regarding `CCCN(CC)CC1COC2(CCC(C(C)(C)C)CC2)O1` (stereo not given), the result was inactive.

Take `Nc1c(Cl)c(Cl)nc(C(=O)O)c1Cl`: the outcome was inactive.

`N#Cc1c(Cl)cccc1Cl`: the outcome was inactive.

With `COC(=O)NS(=O)(=O)c1ccc(N)cc1`, the result was inactive.

In the case of `COC(=O)N(C(=O)N1CO[C@@]2(C(=O)OC)Cc3cc(Cl)ccc3C2=N1)c1ccc(OC(F)(F)F)cc1`, the outcome was inactive.

As to `CCOP(=O)(OCC)Oc1nc(Cl)c(Cl)cc1Cl`, the half-maximal activity concentration (AC50) is 9.55 µM (active).

Take `COc1cc(Cl)c(OC)cc1Cl`: the result was inactive.

For `Nc1cnn(-c2ccccc2)c(=O)c1Cl`, the result was inactive.

Regarding `CN/C(=N\[N+](=O)[O-])NCc1cnc(Cl)s1`, the outcome was inactive.

Take `Cc1c(COC(=O)[C@@H]2[C@H](/C=C(\Cl)C(F)(F)F)C2(C)C)cccc1-c1ccccc1`: the result was inactive.

Regarding `CCCCC(O)(Cn1cncn1)c1ccc(Cl)cc1Cl` (stereo not given), the outcome was inactive.

For the compound `CCN(CC)c1nc(C)cc(OP(=S)(OC)OC)n1`, the result was inactive.

With `CC(C)Nc1nc(Cl)nc(NC(C)C)n1`, the result was inactive.

In the case of `CC1(C)C(C(=O)OC(C#N)c2cccc(Oc3ccccc3)c2)C1(C)C` (stereo not given), the result was inactive.

With `CNC(=O)Oc1cccc2ccccc12`, the outcome was inactive.

For `CCNC(=O)NC(=O)C(C#N)=NOC`, the outcome was inactive.

As for `CC(C)N1C(=O)c2ccccc2NS1(=O)=O`, the result was inactive.

Turning to `COP(=S)(OC)Oc1ccc([N+](=O)[O-])c(C)c1`, the result was inactive.

For `CCOc1nc(F)cc2nc(S(=O)(=O)Nc3c(Cl)cccc3Cl)nn12`, the result was inactive.
